Laboratory results as given in the supplement of paper PMC10515830.
Structures can show the parent of a compound that is named as a salt.

Assays:
Conditions in all cases: 10 µM; exposure time 6 h
[1] = test system: Danio rerio larvae (5 dpf); assay: difference in excitability vs DMSO (percentage points); higher = more excitable than DMSO
Procedure, shortened: (§1)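 Wild-type 5 dpf zebrafish larvae in 96-well plates were given 100 µL egg water containing library compound at 10 µM final for 6 h. After 3 h of exposure, plates at 28.5 ℃ were photographed every 6 s during a 3-h programme of moving lines and 100 ms, 400Hz tones. Z-LaP Tracker (a DeepLabCut model) quantified each behaviour, averaged over 48 larvae per compound. Values are the compound mean minus the DMSO-vehicle control, in percentage points.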

[2] = test system: Danio rerio larvae (5 dpf); assay: difference in startle response vs DMSO (percentage points); higher = stronger startle than DMSO
Procedure, shortened: as §1

[3] = test system: Danio rerio larvae (5 dpf); assay: difference in activity during first hour vs DMSO (percentage points); higher = more activity than DMSO
Procedure, shortened: as §1

[4] = test system: Danio rerio larvae (5 dpf); assay: difference in habituation to acoustic stimuli vs DMSO (percentage points); higher = more habituation than DMSO
Procedure, shortened: as §1

[5] = test system: Danio rerio larvae (5 dpf); assay: difference in combined optomotor response to red, green and blue moving lines vs DMSO (percentage points); higher = stronger optomotor response than DMSO
Procedure, shortened: as §1

Compound	difference in excitability [1]	difference in startle response [2]	difference in activity during first hour [3]	difference in habituation to acoustic stimuli [4]	difference [5]
CC(C)(CO)c1cc2cc(NC(=O)C3(c4ccc5c(c4)OC(F)(F)O5)CC3)c(F)cc2n1C[C@@H](O)CO	16.7	3.44	15.2	6.02	6.53
OCCN1CCN(CCCN2c3ccccc3Sc3ccc(C(F)(F)F)cc32)CC1 [Fluphenazine (hydrochloride)]	23.3	5.93	15.6	-10.4	-5.63
C[C@](N)(Cc1ccc(O)cc1)C(=O)O [Metyrosine]	0.523	8.55	-8.67	12.3	-4.59
COC(=O)C1=C(C)NC(C)=C(C(=O)OCC(C)C)C1c1ccccc1[N+](=O)[O-] (stereo not given) [Nisoldipine]	7.56	-9.87	0.119	-9.06	-16.9
Cc1cccc(C)c1OCC(C)N (stereo not given) [Mexiletine (hydrochloride)]	9.5	1.48	-2.5	-10.3	1.04
C#C[C@]1(O)CC[C@H]2[C@@H]3CCc4cc(OC)ccc4[C@H]3CC[C@@]21C [Mestranol]	23	-9.55	-22.7	1.6	-16.5
CC(C)c1nc(CN(C)C(=O)N[C@H](C(=O)N[C@@H](Cc2ccccc2)C[C@H](O)[C@H](Cc2ccccc2)NC(=O)OCc2cncs2)C(C)C)cs1 [Ritonavir]	-4.63	0.564	2.31	6.79	1.78
CN(C)CCC=C1c2ccccc2CCc2ccccc21 [Amitriptyline (hydrochloride)]	2.65	5.98	-3.87	-14.7	-8.17
CC1(C)O[C@@H]2[C@@H](CO[C@@]3(COS(N)(=O)=O)OC(C)(C)O[C@@H]23)O1 [Topiramate]	-2.77	10.8	-1.72	1.75	-0.45
CO/N=C1\C[C@]2(C[C@@H]3C[C@@H](C/C=C(\C)C[C@@H](C)/C=C/C=C4\CO[C@@H]5[C@H](O)C(C)=C[C@@H](C(=O)O3)[C@]45O)O2)O[C@H](/C(C)=C/C(C)C)[C@H]1C [Moxidectin]	8.4	-9.21	-23	-11.5	-17
C[C@@](Cc1ccc(O)c(O)c1)(NN)C(=O)O [Carbidopa (hydrate)]	5.76	3.77	4.48	-7.23	6.07
CSc1ccc2c(c1)N(CCC1CCCCN1C)c1ccccc1S2 (stereo not given) [Thioridazine (hydrochloride)]	19.8	-0.778	12.9	-8.21	-5
CCN1CCN(Cc2ccc(Nc3ncc(F)c(-c4cc(F)c5nc(C)n(C(C)C)c5c4)n3)nc2)CC1	21.9	1.59	-3.04	0.786	2.57
NC[C@H]1O[C@H](O[C@H]2[C@H](O)[C@@H](O[C@H]3O[C@H](CO)[C@@H](O)[C@H](N)[C@H]3O)[C@H](N)C[C@@H]2N)[C@H](N)C[C@@H]1O [Tobramycin]	25.5	-1.65	-2.18	4.43	-2.09
OC(c1cc(C(F)(F)F)nc2c(C(F)(F)F)cccc12)C1CCCCN1 (stereo not given) [Mefloquine (hydrochloride)]	20.8	-3.76	-1.02	-0.417	-0.0553
CN(C)C(=N)NC(=N)N [Metformin (hydrochloride)]	-3.21	1.77	-3.05	-5.21	-1.97
CCCCCCOC(=O)CCC(=O)CN [Hexaminolevulinate (hydrochloride)]	5.6	3.54	2.02	7.86	2.47
CNC(=O)c1ccc(N2C(=S)N(c3ccc(C#N)c(C(F)(F)F)c3)C(=O)C2(C)C)cc1F	13.3	4.28	-11	-1.47	-0.198
CC(CN1c2ccccc2Sc2ccccc21)N(C)C (stereo not given) [Promethazine (hydrochloride)]	7.65	-2.21	16.6	-3.09	4.32
Nc1ccc(S(=O)(=O)c2ccc(N)cc2)cc1 [Dapsone]	4.16	3.11	2.88	2.23	1.86
O=C(O)C(=O)O.[NH-][C@@H]1CCCC[C@H]1[NH-].[Pt+2] [Oxaliplatin]	-8.81	2.6	-6.68	11.3	1.69
CC(=O)N(O)CCCCCNC(=O)CCC(=O)N(O)CCCCCNC(=O)CCC(=O)N(O)CCCCCN [Deferoxamine (mesylate)]	4.87	-4.66	10.3	-2.2	2.91
Nc1cccc2c1C(=O)N(C1CCC(=O)NC1=O)C2=O (stereo not given) [Pomalidomide]	0.1	2.2	0.787	2.64	1.26
